Test results taken from PubChem BioAssay (NCI).
The panel holds about 83,000 compounds, 20% with a hit somewhere; the sample as a whole holds those more often.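 Treatment: one concentration, 48 hours, 96-well format. Scoring: percent growth, with anything below 10 considered active.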 Values without a mark were called inactive. The source made the active and inactive calls.

Experiments:
Test in all cases: NCI-60 one-dose screen, 48 h (100 = growth as untreated, 0 = no growth, -100 = all killed)
Details in all cases: 10 µM
NCI-H23 lung = tested on: NCI-H23 lung
NCI-H226 lung = tested on: NCI-H226 lung
NCI-H322M lung = tested on: NCI-H322M lung
HOP-62 NSCLC = tested on: HOP-62 NSCLC
NCI-H460 lung = tested on: NCI-H460 lung
HOP-92 NSCLC = tested on: HOP-92 NSCLC
NCI-H522 lung = tested on: NCI-H522 lung
A549/ATCC NSCLC = tested on: A549/ATCC NSCLC
786-0 renal = tested on: 786-0 renal
COLO 205 colon = tested on: COLO 205 colon

SMILES	growth (NCI-H23 lung)	growth (NCI-H226 lung)	growth (NCI-H322M lung)	growth (HOP-62 NSCLC)	growth (NCI-H460 lung)	growth (HOP-92 NSCLC)	growth (NCI-H522 lung)	growth (A549/ATCC NSCLC)	growth (786-0 renal)	growth (COLO 205 colon)
Cc1ccc(/C(N)=N/c2sc(-c3ccccc3)nc2-c2ccccc2)cc1	83.1%	94.3%	90.2%	101%	76.5%	90.2%	83%	80.4%	76.7%	91.1%
C=C1CCC2C3(C)COC(c4c(F)cccc4F)OC3CCC2(C)C1C/C=C1/C(=O)OCC1O (stereo not given)	-46.8% (active)	-11.2% (active)	37.5%	-13.7% (active)	-22.3% (active)	4.64% (active)	-67.7% (active)	10.1%	-77.6% (active)	-35.8% (active)
C=C1CCC2C3(C)COC(c4cccc(F)c4)OC3CCC2(C)C1CC(O)C1=CCOC1=O (stereo not given)	82.9%	73.1%	90.4%	88.7%	82.2%	76.4%	23.9%	80.3%	41.1%	60.7%
COc1cc(/C=C/C(=O)c2ccc(S(=O)(=O)NCCNc3nc(Nc4ccc(F)cc4)nc(N(C)C)n3)cc2)cc(OC)c1OC	13.7%	-21.6% (active)	58.7%	30.2%	15.8%	60.4%	68%	18.4%	-64.2% (active)	-50.8% (active)
C/C(=N\N=C\c1ccc(N(C)C)cc1)c1ccc2c(c1)Nc1ccccc1S2	31.4%	16.8%	79.5%	62.2%	25%	59.5%	48.5%	50.5%	67.5%	60.4%
CC1(C)CC[C@]2(C(=O)O)CC[C@]3(C)C(=CC[C@@H]4[C@@]5(C)C/C(=C/c6ccncc6)[C@H](O)C(C)(C)[C@@H]5CC[C@]43C)[C@@H]2C1	37.6%	38.2%	34%	42.1%	34%	4.52% (active)	42.1%	19.9%	48.4%	37.2%
Cc1cccc2cc(-c3cc(-c4ccccc4)nc(=O)[nH]3)c(Cl)nc12	88.7%	75.7%	89.9%	109%	80.7%	77.1%	87.7%	96.4%	91.6%	119%
O=C(CN1CCN(c2ncnc3c2cnn3-c2ccccc2)CC1)Nc1nncs1	-55.1% (active)	43.9%	84.8%	-52.7% (active)	-22.1% (active)	-70.9% (active)	-79.3% (active)	-32.5% (active)	-80.9% (active)	-50.2% (active)
CN1CCN(Cc2ccc(NC(=O)c3cncc(C#Cc4cnc5ccc(N[C@H]6CCOC6)nn45)c3)cc2C(F)(F)F)CC1	-80.4% (active)	-89.1% (active)	-95.3% (active)	-80% (active)	-76.1% (active)	-79.4% (active)	-69.1% (active)	-59.9% (active)	-75.6% (active)	-79.6% (active)
O=C(c1ccc(Cl)cc1)C1[C@H](c2ccc(Br)cc2)[C@@H](c2ccccc2)NC12C(=O)Nc1ccc(Br)cc12 (stereo not given in full)	-92.7% (active)	-90.5% (active)	-59.3% (active)	-80.3% (active)	-62.5% (active)	-72.7% (active)	-82% (active)	-51.5% (active)	-80.4% (active)	-88.2% (active)
O=C(c1ccc([N+](=O)[O-])c([N+](=O)[O-])c1O)n1[nH]c(=O)c2ccccc2c1=O	50.5%	82.1%	85.8%	75.5%	44.8%	78.6%	54.8%	77.6%	97.7%	124%
Cc1noc2c(Cc3ccccc3)nn(CC(=O)N/N=C/c3ccc(Br)cc3)c(=O)c12	69.9%	32.5%	102%	43.3%	13.1%	35.1%	74.4%	18.1%	-24.9% (active)	39.7%
COc1cnc2c(c1)C(=O)c1c-2n(CCCNCCO)c(=O)c2cc(OC)c(OC)cc12	3.38% (active)	15.4%	30.9%	12.1%	10.2%	54.4%	15.1%	43%	-11.9% (active)	15.4%
COc1ccccc1[C@H]1C(C(=O)c2ccc(Cl)cc2)C2(N[C@@H]1c1ccccc1)C(=O)Nc1ccccc12 (stereo not given in full)	-55.3% (active)	-53.2% (active)	10.3%	-21.9% (active)	-27.2% (active)	-21.8% (active)	-27.5% (active)	9.22% (active)	-15% (active)	-88.2% (active)
COc1ccc2cc([C@H](C)C(=O)NCc3ccccc3)ccc2c1	33.6%	59.5%	49.7%	41.8%	17.7%	104%	-5.33% (active)	59.7%	59.7%	0.915% (active)
CCOC(=O)c1sc(N/N=C(\C)c2ccc3c(c2)Nc2ccccc2S3)nc1C	13.9%	34.8%	45.2%	43.7%	5.63% (active)	-9.2% (active)	30.9%	29.2%	33.6%	-42.2% (active)
CCOC(=O)N/C(=C1/OCCN1C)[P+](c1ccccc1)(c1ccccc1)c1ccccc1	85.8%	93.1%	89.9%	97.6%	86.7%	59.1%	54.2%	89%	101%	41.3%
CC[C@]12C=CCN3CC[C@@]4(c5cc(C#CCNc6ccc(C)c(Nc7nccc(-c8cccnc8)n7)c6)c(OC)cc5N(C)[C@H]4[C@@](O)(C(=O)OC)[C@@H]1OC(C)=O)C32 (stereo not given in full)	56.3%	30.6%	90.8%	64.2%	34.1%	42.2%	58.5%	36.8%	46.3%	31.7%
Cn1cc(/C=N/Nc2ccnc3cc(Cl)ccc23)c2ccccc21	-84.1% (active)	-67.5% (active)	-99.6% (active)	-63.8% (active)	-67.5% (active)	-68% (active)	-68.1% (active)	-39% (active)	-65.2% (active)	-59% (active)
COC[C@@H](CC(C)C)N=C1N/C(=C\c2ccc3ncsc3c2)C(=O)N1C	-17.7% (active)	11.4%	9.12% (active)	-9.28% (active)	21.2%	19.1%	-29.6% (active)	15.9%	14.9%	-28.4% (active)
O=C(Nc1ccc(F)c(Cl)c1)c1cc(-c2ccc(F)cc2F)ccc1O	-46.9% (active)	-23.4% (active)	2.57% (active)	-13% (active)	0.118% (active)	-20.6% (active)	-15% (active)	9.32% (active)	9.93% (active)	4.58% (active)
COc1cc(NC(=O)CSc2nnc(-c3ccc4nc(-c5ccc(Cl)cc5)[nH]c4c3)o2)cc(OC)c1OC	40.3%	38.7%	90.8%	89.7%	67.2%	128%	45.1%	90.4%	78.3%	82.4%
COc1ccc(N(C)c2cc(C#N)nc3ccccc23)cc1/C=C/C(=O)NO	-83.4% (active)	-39% (active)	0.0682% (active)	-48% (active)	0.587% (active)	-12.2% (active)	-75.4% (active)	7.16% (active)	-9.47% (active)	-34.2% (active)
NS(=O)(=O)c1ccc(NC(=O)CSc2ccc(-c3ccccc3)nn2)c(Br)c1	59.1%	20.5%	64.3%	17.4%	82.4%	-20.3% (active)	42.4%	70.4%	19.5%	137%
CCCCCCCCCCCCCCCCCCCC(=O)NCCc1c[nH]c2ccc(O)cc12	103%	87.6%	114%	144%	101%	148%	-13.2% (active)	90.8%	100%	147%
Cc1cccc2cc(-c3cc(-c4ccccc4)nc(=S)[nH]3)c(Cl)nc12	82.2%	90.5%	90.2%	97.4%	101%	73.2%	64.2%	95.9%	97.7%	123%
